From ChEMBL document CHEMBL3988442, “University of Dundee, Small-Polar-MMV Screening Library” (2021)
In all, about 38,000 compounds went through this assay and about 1,200 (3.2%) showed an effect of 50% or more. The median lay at about -58%. The list comes from a sample in which strong results are over-represented; it also holds similar structures and randomly drawn compounds.

System: Plasmodium falciparum
Assay: Calibr Malaria Delayed Death Assay SOP
Format: functional, organism-based
Design: scale not given: in the data most compounds retested in dose-response had high values
Conditions: concentration 4.99e-06 (unit not given; other assays of the set use mol/L)

SMILES | Percent Effect [%]
O=C(N1CCOCC1)[C@@]12CCO[C@@H]1CCN(Cc1cccc(F)c1)C2.O=C(O)C(F)(F)F | -31.47
CCN1CCn2c(-c3cccc(F)c3)cnc2C12CCN(C(C)=O)CC2.O=C(O)C(F)(F)F | -93.41
O=C(CC1CCCC1)N1C[C@@H]2CCN(c3cccnc3)C[C@@H]2C1.O=C(O)C(F)(F)F | -61.89
COCCN1CC[C@H](OC)[C@@H]1Cc1ccccc1.O=C(O)C(F)(F)F | 62.78
CCN1CC(c2ccccc2)CC2(CCN(Cc3ncc[nH]3)CC2)C1 (configuration not stated) | 87.85
Cc1cc(C)nc(N2CCC(c3cncc(-n4ccnc4)n3)CC2)n1 | -62.28
CNC(=O)Cc1noc(Cc2cccc(Cl)c2)n1 | -69.96
COc1ccc(CC(=O)Nc2ccc3ncn(C)c(=O)c3c2)cc1 | -105.2
CCN(CC)S(=O)(=O)c1ccc(CNC(=O)N2CCC(C#N)CC2)cc1 | -96.87
Cc1ncc(CN(C)C2CCCN(c3cccnn3)C2)s1 (configuration not stated) | -24.6
COc1cccc(OCCNS(=O)(=O)Cc2ccccc2)c1 | -90.07
O=C(c1ccc(=O)[nH]c1)N1C[C@@H]2CC[C@H](C1)N(Cc1ccccc1)C2 | -23.45
COCCn1ccnc1C1CCCN(c2ncnc3c2CCC3)C1 (configuration not stated) | -114.3
Cc1ccc(Cl)cc1NC(=O)Nc1c[nH]c(=O)[nH]c1=O | -189.6
Cc1n[nH]cc1CNC1CCN(c2ccc(F)cc2)CC1.Cl | -38.43
COc1cc(F)ccc1-c1cc(N)ccn1 | 50.95
CC(NCCCN1CCCC1=O)c1cc(Br)ccc1O (configuration not stated) | 50.26
O=c1n(Cc2ccccc2F)nc2ncccn12 | -19.66
CCc1cc2c(N3CCCC(c4ccn[nH]4)C3)ncnc2s1 (configuration not stated) | 10.63
CC(C)C(NC(=O)NCCNc1ncccn1)c1cccs1 (configuration not stated) | -40.63
O=S(=O)(c1cc2ccccc2o1)N1CCCC1 | -30.68
COCC(O)CN(C)c1ccnc2ccc(Cl)cc12 (configuration not stated) | -46.57
CCC(CC)NC(=O)c1cccnc1N1CCCC1c1ccccn1 (configuration not stated) | -135.6
N#Cc1ccccc1CN1CCCC(c2nccn2CC2CC2)C1 (configuration not stated) | 10.64
CC(=O)N1CCO[C@@H]2CN(Cc3ccccc3Cl)C[C@@H]2C1.O=C(O)C(F)(F)F | -110.8
c1ccc2c(c1)COC1(CCCC1)N2 | -67.59
CC(C)c1nccn1-c1cncc(C2CCCN(C3CCCCC3)C2)n1 (configuration not stated) | 18.59
